Mtb FBA inh = Mtb FBA enzyme inhibitors, primary screen, biochemical, fluorescence, strain H37Rv | Fructose-bisphosphate aldolase (Mycobacterium tuberculosis (strain ATCC 25618 / H37Rv)), … | purified M. tuberculosis FBA, fluorescence read-out | inhibition, % at 1 µM | 360,000 tested, 2.3% active | AID 588726, 2011; in the data active means inhibition above about 27%
RecA intein inh = Mtb RecA intein splicing inhibitors, primary screen, biochemical, fluorescence, HTS. Protein RecA (Mycobacterium tuberculosis (strain ATCC 25618 / H37Rv)), P9WHJ3. cell-free RecA intein splicing. inhibition, % (test concentration not listed). 290,000 tested, 0.75% active. AID 2221, 2009; in the data active means inhibition above about 30%
Target sequence (P9WHJ3 whole entry, looked up): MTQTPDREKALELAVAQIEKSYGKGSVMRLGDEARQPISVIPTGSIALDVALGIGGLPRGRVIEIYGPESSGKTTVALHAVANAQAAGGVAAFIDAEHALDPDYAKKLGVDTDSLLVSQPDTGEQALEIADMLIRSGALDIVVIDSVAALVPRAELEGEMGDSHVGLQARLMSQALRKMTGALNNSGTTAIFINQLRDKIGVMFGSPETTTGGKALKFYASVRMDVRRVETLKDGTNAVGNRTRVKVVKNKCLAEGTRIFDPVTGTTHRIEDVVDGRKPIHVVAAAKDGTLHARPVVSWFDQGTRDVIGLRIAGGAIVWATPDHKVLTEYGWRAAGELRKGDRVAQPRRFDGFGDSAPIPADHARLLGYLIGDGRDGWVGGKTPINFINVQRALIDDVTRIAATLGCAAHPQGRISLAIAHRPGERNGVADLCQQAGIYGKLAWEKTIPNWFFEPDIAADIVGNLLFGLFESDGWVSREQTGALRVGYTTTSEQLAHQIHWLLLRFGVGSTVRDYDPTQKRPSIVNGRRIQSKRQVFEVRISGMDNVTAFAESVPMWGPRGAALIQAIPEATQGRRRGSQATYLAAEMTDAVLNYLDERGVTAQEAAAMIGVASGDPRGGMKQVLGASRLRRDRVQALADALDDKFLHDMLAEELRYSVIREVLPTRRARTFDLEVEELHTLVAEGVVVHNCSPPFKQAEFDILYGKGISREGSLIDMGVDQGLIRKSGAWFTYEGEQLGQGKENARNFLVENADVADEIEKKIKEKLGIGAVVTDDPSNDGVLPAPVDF
Mtb bLac sens = beta-lactam sensitization of Mtb H37Rv, H37Rv; M. tuberculosis H37Rv growth with meropenem, percent inhibition; inhibition, % at 25 µM; 330,000 tested, 0.27% active; AID 434955, 2010; call rule not given here;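 further: growth measured after seven days incubation then overnight dye step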
CCHFV vOTU inh = CCHFV vOTU protease inhibitors, primary screen, biochemical, Pep-AMC substrate, fluorescence; Crimean-Congo hemorrhagic fever virus L polyprotein viral ovarian tumor (vOTU) protease …; inhibition, % at 11.5 µM; 370,000 tested, 0.55% active
GDH-TPI counter = GDH-TPI coupling enzyme inhibitors, primary screen, artefact control for M. tuberculosis FBA inhibitor project, biochemical, absorbance, full deck; inhibition, % at 4.8 µM; AID 588335, 2011; GDH-TPI coupled enzyme counterscreen, NADH absorbance; 360,000 tested, 1.2% active
Large screens that a line does not name were inactive. In the library only some 4.2% were active in any assay of this set; here they are far more common. Unless noted, no stated cut-off is given here; in the data, active means inhibition above about 30%; inactive means the rest.

O=C(CCc1nc(-c2ccccc2F)no1)NCCc1cccc(F)c1	none (no result: Mtb FBA inh, RecA intein inh, Mtb bLac sens, GDH-TPI counter)
Cc1cc(C(=O)O)ccc1-c1ccc(/C=N/n2cnnc2)o1	GDH-TPI counter 50
N#Cc1nc(-c2ccco2)oc1N1CCC(C(N)=O)CC1	Mtb FBA inh 123.7
C#CCNC(=O)C[C@H]1C[C@@]2(C(=O)OC)C(=C[C@H](C3CCCC3)O[C@@H]2C)N(Cc2cccc3ccccc23)C1=O	none (no result: Mtb FBA inh, RecA intein inh, Mtb bLac sens, GDH-TPI counter)
N=c1c(S(=O)(=O)c2ccc(Cl)cc2)cc2c(=O)n3ccccc3nc2n1CCN1CCOCC1	Mtb FBA inh active
CSc1ccc(C2N=C(c3ccccc3)NO2)cc1 (configuration not stated)	none (no result: CCHFV vOTU inh)
COC(=O)[C@]12C[C@H](CC(=O)NCc3cccc4ccccc34)C(=O)N(Cc3cccc4ccccc34)C1=C[C@H](C(C)C)O[C@@H]2C1CC1	none (no result: Mtb FBA inh, RecA intein inh, Mtb bLac sens, GDH-TPI counter)
COc1ccc(-c2nc(C#N)c(N3CCOCC3)o2)cc1OC	Mtb FBA inh active
O=C(/C=C/c1ccc(-c2cccc([N+](=O)[O-])c2)o1)N1CCOCC1	GDH-TPI counter 38
CCn1c(=NC(=O)c2ccc(N3C(=O)CCC3=O)cc2)sc2c(OC)ccc(OC)c21	GDH-TPI counter 37
COc1cccc(-n2c(SCC(=O)N3CCOCC3)nc3c([nH]c4ccccc43)c2=O)c1	GDH-TPI counter 33
CCOC(=O)[C@]12CCCC=C1N(Cc1ccc(OC)cc1)C(=O)[C@@H]2CC(=O)NCc1ccc(OC)c(OC)c1	none (no result: Mtb FBA inh, RecA intein inh, Mtb bLac sens, GDH-TPI counter)
COC(=O)[C@]12C[C@H](CC(=O)N3CCC(c4ccccc4)CC3)C(=O)N(Cc3cccc4ccccc34)C1=C[C@H](C1CCCC1)O[C@@H]2C	none (no result: Mtb FBA inh, RecA intein inh, Mtb bLac sens, GDH-TPI counter)
Oc1c(Cl)cc(Cl)cc1C=Nc1ccccc1N1CCCC1	none (no result: Mtb FBA inh, CCHFV vOTU inh, GDH-TPI counter)
COc1ccc(/C=C(\C#N)C(=O)NCC(c2ccc(F)cc2)N2CCOCC2)cc1 (configuration not stated)	GDH-TPI counter 43
CCCCNc1c(-c2ccc(OC)c(Sc3ccc(OC)cc3)c2)nc2ccccn12	Mtb FBA inh 28 (no result: CCHFV vOTU inh)
COC(=O)c1cc(-c2ccc(C)c3ccccc23)c(=O)n2c1CCC2	none (no result: Mtb FBA inh, RecA intein inh, Mtb bLac sens, GDH-TPI counter)
O=C(NCc1ccccc1)Nc1ccccc1C(=O)N1CCCC1	none (no result: Mtb FBA inh, RecA intein inh, Mtb bLac sens, GDH-TPI counter)
Cc1c(CC(=O)O)c(=O)oc2cc(OCc3nn[nH]n3)ccc12	Mtb FBA inh active
COC(=O)C1CCN(C(=O)c2ccc3nc(-c4cccc(OC)c4)oc3c2)CC1	Mtb bLac sens inconclusive
CCOc1ccc(-c2nc(C#N)c(NCC3CCCO3)o2)cc1 (configuration not stated)	Mtb FBA inh 177.2
Clc1cc(Cl)cc(CN2CCN(c3ncc(Cc4ccccc4)cn3)CC2)c1	none (no result: Mtb FBA inh, RecA intein inh, Mtb bLac sens, GDH-TPI counter)
CC(C)c1cc(C(C)C)c(S(=O)(=O)N2CCCC(C(=O)N3CCN(Cc4ccccc4)CC3)C2)c(C(C)C)c1 (configuration not stated)	none (no result: Mtb FBA inh, RecA intein inh, Mtb bLac sens, GDH-TPI counter)
BrC(=C\c1ccccc1)/C=N/Nc1nc(N2CCOCC2)nc(N2CCOCC2)n1	GDH-TPI counter 31
COC(=O)C1(C)CCc2cc(OC)ccc2C1=O (configuration not stated)	none
NC(=O)COc1ccccc1/C=C1/SC(=O)N(CC(=O)N2CCc3ccccc3C2)C1=O	none
O=C1N/C(=N\S(=O)(=O)Cc2ccccc2)S/C1=C/c1cc([N+](=O)[O-])ccc1O	GDH-TPI counter 39
CCCN1CC(=O)N2[C@H](C[C@@]3(n4ccc5ccccc54)c4ccccc4N(S(=O)(=O)c4ccccc4)[C@@H]23)C1=O	none (no result: Mtb FBA inh, RecA intein inh, Mtb bLac sens, GDH-TPI counter)
CN(C)CCCNC(=O)/C=C/c1ccc2c(c1)OCO2	none
C#CCNC(=O)C[C@H]1C[C@@]2(C(=O)OC)C(=C[C@H](COCc3ccccc3)O[C@@H]2C)N(CCc2ccc(OC)c(OC)c2)C1=O	none (no result: Mtb FBA inh, RecA intein inh, Mtb bLac sens, GDH-TPI counter)
O=C(NC1CC1)c1ccc2c(c1)N(Cc1ccccc1)CCS2	Mtb FBA inh 161
COc1ccc(-c2cc(N)n(S(=O)(=O)c3c(F)c(F)c(F)c(F)c3F)n2)cc1OC	RecA intein inh 97.3
CCOC(=O)c1c(NC(=O)c2c(-c3ccccc3)noc2C)sc(C)c1-c1ccccc1	none
CCCCNS(=O)(=O)CC1NCc2cc(F)ccc21 (configuration not stated)	none (no result: Mtb FBA inh, RecA intein inh, Mtb bLac sens, GDH-TPI counter)
COCCCNc1nc2nonc2nc1N(C)CC1CCCN1C (configuration not stated)	GDH-TPI counter 36
O=C1COc2ccc(C(=O)CCl)cc2N1	RecA intein inh 31.7 (no result: Mtb bLac sens)
COc1ccc(CC(/C=C/c2ccc(F)cc2)c2ccccc2)cc1 (configuration not stated)	none (no result: Mtb FBA inh, RecA intein inh, Mtb bLac sens, GDH-TPI counter)
CC(=O)CC[C@@H]1CC[C@]2(CCCN(C(=O)c3ccccc3)C2)O1	none (no result: Mtb FBA inh, RecA intein inh, Mtb bLac sens, GDH-TPI counter)
CCOC(=O)c1oc2ccc3c(c2c1C)C(=O)CC1(CCN(C(=O)OCC)CC1)O3	none
COc1ccccc1CNC(=O)C[C@H]1CC[C@H]2[C@H](COc3ccc(NS(=O)(=O)c4ccc(C)cc4)cc3C(=O)N2C)O1	none (no result: Mtb FBA inh, RecA intein inh, Mtb bLac sens, GDH-TPI counter)
